Source: PubChem
Shown are actives, neighbours in structure and some others; about 19% of the full set was active somewhere.
HT1080 IDH1KD tx: toxicity to HT-1080 IDH1 knockdown cells (counter line); HT-1080 IDH1 knockdown viability, ATP luminescence, 48 h; Potency, µM (highest dose often 46.1 µM), for the others: at the top dose activity, negative = toxicity, most hits filed as cytotoxic; actives 2% (n = 360,000); AID 686971;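 note: potency is the fitted concentration of half-maximal effect; 0% = DMSO wells and -100% = cell-free medium wells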
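CellTiter-Glo luminescence after 48 h compound exposure at 37 degrees C of IDH1-knockdown HT-1080 cells in 5% FBS RPMI. %Activity scaled between DMSO wells and cell-free media wells, with curves fitted and assigned curve classes.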
IL1B secr inh: inhibitors of inflammasome signaling (IL-1 beta secretion). THP-1 LPS/ATP IL-1B secretion, AlphaLISA, 16 h; active compounds read low. activity change, % at 57.5 µM. actives 4.7% (n = 360,000); in the data active = activity change below about -50%; inconclusive = mostly about -30% to -49%
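Secreted IL-1B measured by AlphaLISA bead assay after 16 h compound exposure of THP-1 cells; compounds (final up to 57.5 uM) added 1 h before LPS (250 ng/mL) and ATP (1.25 mM) stimulation; lower signal means less secretion.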
TDP1 cell CPT: growth inhibition of DT40 Tdp1-/-;hTDP1 cells with camptothecin (screen for TDP1 inhibitors) | chicken DT40 Tdp1-/-;hTDP1 cells + 20 nM CPT, ATP luminescence, 48 h | Potency, µM (titrated, usually from 46.2 µM), inactives show top-dose activity change, negative = growth inhibition, most hits filed as inhibitors | actives 12% (n = 420,000) | AID 686979; note: potency is the fitted concentration of half-maximal effect; nearly all actives have a fitted effect of over 55% in size
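Chicken DT40 Tdp1-/- cells complemented with human TDP1, 400 cells/well, exposed to compounds plus 20 nM camptothecin for at least 48 h at 37 C; viability read as ATP content by CellTiter-Glo luminescence.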
HT1080NT lethal: kills 2HG-producing HT-1080-NT fibrosarcoma cells; actives 1.6% (n = 360,000); Potency, µM (series often up to 46.1 µM), inactives show top-dose activity, negative = less viability, actives largely listed as cytotoxic; HT-1080-NT fibrosarcoma viability, CellTiter-Glo ATP luminescence, 48 h;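 note: NT is the 2HG producing partner of a matched IDH1 knockdown line; potency is the fitted concentration of half-maximal effect; 0% = DMSO-treated cells and -100% = media-only wells without cells; nearly all actives have a fitted effect of over 55% in size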
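Toxicity toward the 2HG-producing NT line was scored as %Activity, normalised to DMSO and no-cell wells, from CellTiter-Glo luminescence after 48 hours' treatment.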
TDP1 cell noCPT: qHTS for Inhibitors of human tyrosyl-DNA phosphodiesterase 1 (TDP1): qHTS in cells in absence of CPT. DT40 Tdp1-/- hTDP1 cells, no CPT, ATP luminescence, 48 h. Potency, µM (series often up to 46.2 µM), for the others: top-dose activity change, negative = growth inhibition, usual class: inhibitors. actives 15% (n = 420,000). AID 686978, 2013; note: potency is the fitted concentration of half-maximal effect; nearly all actives have a fitted effect of over 55% in size
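Growth kinetics read by CellTiter-Glo luminescence after ≥48 hr at 37 °C. Cells: DT40 Tdp1-/- stably carrying human TDP1, 400 per well, compound exposure in the absence of CPT (DMSO vehicle).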
Numbers without * were called inactive; [ ] = another dose, or the depositor's remark. Unless noted, calls come from the whole dose curve; as a rule, active = well fitted curve in the direction sought with a large enough effect; inconclusive = small, poorly fitted or top-dose-only effect, or another doubt; inactive = no such curve, though single readings can be large; an effect the other way counts as inactive or inconclusive. Unless noted, % is set by controls: 0 for no effect and ±100 for the full control effect.

What do the screens show for `CS(=O)(=O)N1N=C(c2ccc(Br)cc2)CC1c1ccc2c(c1)OCO2` (centres undefined)?
HT1080 IDH1KD tx: 10%; IL1B secr inh: 5; TDP1 cell CPT: inconclusive; HT1080NT lethal: 17%; TDP1 cell noCPT: inconclusive

Results for Cc1ccc(S(=O)(=O)N2CCCCC2)cc1NC(=O)COC(=O)c1ccc(O)cc1 ?
HT1080 IDH1KD tx: -13%; IL1B secr inh: -18; TDP1 cell CPT: inconclusive; HT1080NT lethal: -22%; TDP1 cell noCPT: inconclusive

How did CCC(C(=O)NC(C)(C)C)n1c(-c2ccc(C)cc2)nc2ccccc21 (centres undefined) do in these assays?
HT1080 IDH1KD tx: -1%; IL1B secr inh: 1; TDP1 cell CPT: -29%; HT1080NT lethal: 18%; TDP1 cell noCPT: -26%

What do the screens show for `Nc1nnc(C(c2ccccc2)c2ccccc2)s1`?
HT1080 IDH1KD tx: 10%; IL1B secr inh: 6; TDP1 cell CPT: inconclusive; HT1080NT lethal: 1%; TDP1 cell noCPT: inconclusive

How did CC(C)(C)c1cc(/C=C(\C#N)C(N)=S)cc(C(C)(C)C)c1O do in these assays?
TDP1 cell CPT: 0.56µM*; TDP1 cell noCPT: 0.71µM*

Results for O=C(NC(NC(=S)Nc1cccc(Cl)c1)C(Cl)(Cl)Cl)OCc1ccccc1 (centres undefined) ?
HT1080 IDH1KD tx: inconclusive; IL1B secr inh: inconclusive; TDP1 cell CPT: inconclusive; HT1080NT lethal: inconclusive; TDP1 cell noCPT: 18µM*

Results for COc1cc(Cl)c(C)cc1NC(=O)c1ccccc1NC(=O)CN1CCOCC1 ?
HT1080 IDH1KD tx: 12%; IL1B secr inh: 22; TDP1 cell CPT: 2.6µM*; HT1080NT lethal: 16%; TDP1 cell noCPT: 4.6µM*

What do the screens show for `O=[N+]([O-])c1cc2ncccc2c2ncccc12`?
HT1080 IDH1KD tx: -25%; IL1B secr inh: inconclusive; TDP1 cell CPT: 6.5µM*; HT1080NT lethal: inconclusive; TDP1 cell noCPT: 4.6µM*

How did CCn1ncc(Br)c1C(=O)N(C)C12CC3CC(CC(C3)C1)C2 do in these assays?
HT1080 IDH1KD tx: -26%; IL1B secr inh: 8; TDP1 cell CPT: inconclusive; HT1080NT lethal: -5%; TDP1 cell noCPT: inconclusive

Results for C/C=C(\C)C(=O)N[C@@H](C)CN1C2=NC[C@H](C(C)C)N2C[C@H]1Cc1ccc(OC)cc1 ?
HT1080 IDH1KD tx: 1%; IL1B secr inh: 14; TDP1 cell CPT: -6%; HT1080NT lethal: 12%; TDP1 cell noCPT: -13%

How did Cc1ccc(OCCNCC(O)COc2ccccc2)cc1 (centres undefined) do in these assays?
HT1080 IDH1KD tx: -8%; IL1B secr inh: -26; TDP1 cell CPT: -28%; HT1080NT lethal: -6%; TDP1 cell noCPT: -15%

Results for O=C(Nc1cccc2ccccc12)c1ccc([N+](=O)[O-])cc1 ?
HT1080 IDH1KD tx: -10%; IL1B secr inh: -15; TDP1 cell CPT: -7%; HT1080NT lethal: -13%; TDP1 cell noCPT: inconclusive

How did Nc1ncc(S(=O)(=O)Nc2ccc(F)cc2F)cn1 do in these assays?
TDP1 cell CPT: 1%; TDP1 cell noCPT: 9%

What do the screens show for `CNC(=S)N/N=C(\C)c1ccccc1`?
HT1080 IDH1KD tx: -28%; IL1B secr inh: -22; TDP1 cell CPT: 7.3µM*; HT1080NT lethal: inconclusive; TDP1 cell noCPT: 13µM*

Results for O=C(NCc1ccc(F)cc1)C1CCN(S(=O)(=O)c2cccc3nonc23)CC1 ?
HT1080 IDH1KD tx: -13%; IL1B secr inh: 14; TDP1 cell CPT: -15%; HT1080NT lethal: -15%; TDP1 cell noCPT: -15%

What do the screens show for `COC(=O)c1c(NC(=O)c2ccccc2OC)sc(C(=O)N2CCOCC2)c1C`?
HT1080 IDH1KD tx: 9%; IL1B secr inh: -60*; TDP1 cell CPT: inconclusive; HT1080NT lethal: 5%; TDP1 cell noCPT: 15µM*

Results for CCN(CC)c1ccc(C=Nc2ccc(N(C)C)cc2)c(O)c1 ?
HT1080 IDH1KD tx: -8%; IL1B secr inh: -21; TDP1 cell CPT: inconclusive; HT1080NT lethal: -18%; TDP1 cell noCPT: 16µM*

How did C[C@H](NC(=O)c1ccccc1Cl)C(=O)Nc1ccccc1F do in these assays?
HT1080 IDH1KD tx: 13%; IL1B secr inh: -1; TDP1 cell CPT: inconclusive; HT1080NT lethal: 27%; TDP1 cell noCPT: -2%

What do the screens show for `C/C(Cn1nnc([N+](=O)[O-])n1)=N\NC(=O)c1ccc(O)cc1O`?
HT1080 IDH1KD tx: 18µM*; IL1B secr inh: 4; TDP1 cell CPT: inconclusive; HT1080NT lethal: 23µM*; TDP1 cell noCPT: inconclusive

What do the screens show for `Cc1ccsc1C(=O)Nc1ccccc1N1CCCC1`?
HT1080 IDH1KD tx: 2%; IL1B secr inh: -1; TDP1 cell CPT: inconclusive; HT1080NT lethal: 9%; TDP1 cell noCPT: 13µM*

Results for COC(=O)[C@@]12CCCCN1[C@H](c1ccc(-c3ccc(C(C)=O)cc3)cc1)[C@H]1C(=O)N(C)C(=O)[C@H]12 ?
HT1080 IDH1KD tx: 10%; IL1B secr inh: -8; TDP1 cell CPT: 12µM*; HT1080NT lethal: 4%; TDP1 cell noCPT: 15µM*

How did CCOC(=O)N1CCc2c(sc3c2c(=O)n(-c2ccc(CC)cc2)c(=O)n3Cc2cc(C)ccc2C)C1 do in these assays?
TDP1 cell CPT: -7%; TDP1 cell noCPT: -7%

How did CC(C)N(C)c1ncnc2c1ncn2[C@H]1CN(Cc2cccnc2)C[C@@H](CO)O1 do in these assays?
HT1080 IDH1KD tx: 20%; IL1B secr inh: 2; TDP1 cell CPT: 5%; HT1080NT lethal: 15%; TDP1 cell noCPT: 8%

How did COc1ccc(O)c(/C=N/n2c(-c3ccco3)csc2=Nc2cccnc2)c1 do in these assays?
HT1080 IDH1KD tx: -7%; IL1B secr inh: 0; TDP1 cell CPT: -27%; HT1080NT lethal: -18%; TDP1 cell noCPT: inconclusive

How did O=C(CN1CCN(c2cccc(C(F)(F)F)c2)CC1)NCc1ccccc1 do in these assays?
HT1080 IDH1KD tx: -13%; IL1B secr inh: -55*; TDP1 cell CPT: -9%; HT1080NT lethal: -3%; TDP1 cell noCPT: inconclusive

How did Cc1cc(=O)oc2c(C)c(OCC(=O)N3CCN(C(=O)C4COc5ccccc5O4)CC3)ccc12 (centres undefined) do in these assays?
HT1080 IDH1KD tx: -4%; IL1B secr inh: -6; TDP1 cell CPT: inconclusive; HT1080NT lethal: -4%; TDP1 cell noCPT: 16µM*

Results for CCCCCCCCN1C(=O)[C@H](CC(=O)NCc2ccc(OC)c(OC)c2)C[C@@]2(C(=O)OC)CC(C)(C)CC=C12 ?
HT1080 IDH1KD tx: inconclusive; IL1B secr inh: -78*; TDP1 cell CPT: 18µM*; HT1080NT lethal: inconclusive; TDP1 cell noCPT: 18µM*

Results for O=S(Cc1ccc(Br)cc1)Cc1nnc(SCc2ccc(Cl)cc2)n1-c1ccccc1 (centres undefined) ?
HT1080 IDH1KD tx: -22%; IL1B secr inh: -68*; TDP1 cell CPT: 16µM*; HT1080NT lethal: -3%; TDP1 cell noCPT: 18µM*
